Data on 40 compounds can be found in PubChem BioAssay (NCI).

The panel holds about 83,000 compounds, 20% with a hit somewhere; the sample as a whole holds those more often.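 Interpretation: 100, growth as untreated; towards 0, rising growth inhibition; 0, no net growth; 0 to -100, cell death. Compounds scoring below 10 were considered active.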 Unmarked numbers belong to inactive results. Activity calls are given as the source filed them.

The subject of the assay is SK-MEL-2 melanoma. Description: NCI-60 one-dose screen, 48 h (100 = growth as untreated, 0 = no growth, -100 = all killed). The settings on record: 10 µM. As to the method: Growth inhibition of the SK-MEL-2 human tumor cell line is measured as a screen for anti-cancer activity. Cells are grown in 96 well plates and exposed to the test compound for 48 hours. Compounds are tested at a single concentration, which is 10^-5 M for most compounds. The reported endpoint is percent growth (GI% or GIPRCNT), where numbers from 0 - 100% represent growth inhibition, and numbers from -100% - 0 represent cell death. For example, a value of 40 represents 60% growth inhibition. A value of 0 means no net growth occurred over the course of the experiment. A value of -40 indicates 40% of cells at the beginning of the experiment died by the end of the experiment. A value of -100 means all cells are dead at the end of the experiment.
NCI-60 Human Tumor Cell Lines Screen was performed using the standard one-dose NCI protocol, which is described in more detail at https://dtp.cancer.gov/discovery_development/nci-60/default.htm.
Compounds with GIPRCNT values below 10 were considered active. Activity score was based on GIPRCNT using the following formula: […]
Score is 0 for GIPRCNT values of 100 or above, 50 for GIPRCNT values of 0, and 100 for GIPRCNT values of -100.
Take `N#Cc1ccc(-c2nn(-c3ccc(C(=O)O)cc3)cc2CNc2ccc(Cl)cc2)cc1`: the growth is 96.2%. Under `N#Cc1c(NC(=O)c2ccc(C(O)(C(F)(F)F)C(F)(F)F)cc2)sc2c1CCC(=O)C2` stands -27.4% (active).

Consider `CC1(C)CC[C@]2(C(=O)NCCCNCCCCNCCCN)CC[C@]3(C)C(=CC[C@@H]4[C@@]5(C)Cc6c([nH]c7ccccc67)C(C)(C)[C@@H]5CC[C@]43C)[C@H]2C1`, for which the growth is 101%. For the compound `Brc1ccc(N/N=C/c2c[nH]c3ccccc23)nc1`, the growth is 83.6%. For `O=C1CCC(N2Cc3c(C#CCCCNC(=O)c4ccc(NC(=O)[C@@H]5NC6(CCCCC6)[C@@]6(C(=O)Nc7cc(Cl)ccc76)[C@H]5c5cccc(Cl)c5F)cc4)cccc3C2=O)C(=O)N1` (stereo not given in full), the growth is 76.4%. Under `CCCCCc1ccc(S(=O)(=O)Nc2cc(-c3csc(N(C)C(C)=O)n3)ccc2N2CCN(C)CC2)cc1` stands 24.2%; under `COc1ccc(/C=C/C(=O)c2ccc(NC(=O)CN3C(=O)NC(C)(c4ccccc4)C3=O)cc2)cc1` (stereo not given), 93.4%. The same measure for `COc1ccc(-c2nc(-c3ccccc3)c(-c3ccccc3)n2-c2ccc(S(=O)(=O)Nc3ncccn3)cc2)cc1OC`: 108%. Regarding `CCCCOc1ccc(Nc2nc3ccccc3nc2Nc2ccc(OCCCC)cc2)cc1`, the growth is 99.5%. The same measure for `C#Cc1ccc(S(=O)(=O)Nc2cccc(-c3csc(NC(C)=O)n3)c2)cc1`: 81.5%; for `O=C(N/C(=C1/OCCN1Cc1ccccc1)[P+](c1ccccc1)(c1ccccc1)c1ccccc1)c1ccccc1`: -27.6% (active). Under `Cc1ccc(/C=C/C(=O)c2ccc(S(=O)(=O)NCCNc3nc(Nc4ccc(F)cc4)nc(N(C)C)n3)cc2)cc1` stands 84.5%; under `CONC[C@]1(C)C=C2C(=O)[C@](C)(O)C3(CC3)C(C)=C2[C@H]1O`, -100% (active); under `NS(=O)(=O)c1ccc(N=Nc2c(O)n(CC(=O)Nc3ccccc3Br)c3ccccc23)cc1`, 1.95% (active).

As for `CCN1CCN(Cc2ccc(C(=O)Nc3cccc(-c4cn(-c5ccc6oc(=O)ccc6c5)nn4)c3)cc2C(F)(F)F)CC1`, the growth is 66.1%. Under `c1ccc(C(=C(c2ccc(OCCN3CCCCC3)cc2)c2ccc(OCCN3CCCCC3)cc2)C2CCCC2)cc1` stands -90.2% (active); under `COc1cc(NC(=O)c2cc(-c3ccc(F)cc3F)ccc2O)cc(OC)c1OC`, -5.57% (active); under `COc1ccc(-c2cc(C(=O)N=Nc3c(O)[nH]c4ccccc34)c3ccccc3n2)cc1`, 64.9%. On to `CN1CCN(c2ccc(C(=O)/C=C/c3cc(C(F)(F)F)ccc3Cl)cc2)CC1`, for which the growth is 65.3%. `Cc1ccc(-c2nc(Nc3ccc(C)c(S(N)(=O)=O)c3)c3ccccc3n2)cc1`: the growth was 118%. `COc1ccc(-c2cc(-c3cc(C(=O)c4ccccc4)n4ccc(C)cc34)nc(N)c2C#N)cc1`: the growth was 84.8%. With `O=C(Nc1ccc(I)cc1)Nc1nc2ccc([N+](=O)[O-])cc2s1`, the growth is -91% (active).

In the case of `CCN(CC)CCOc1ccc(C(=C(C)c2ccccc2)c2ccc(OCCN(CC)CC)cc2)cc1`, the growth was -75.8% (active). The same measure for `COc1cc2c3c(n(CCCNC(C)C)c(=O)c2cc1OC)-c1nc2c(cc1C3=O)OCO2`: 128%; for `COc1ccc2nc(Cl)c(-c3cc(-c4ccccc4)nc(=O)[nH]3)cc2c1`: 93.3%; for `Nc1nc(Nc2ccc(Cl)cc2)nn1Cc1cccc(Br)c1`: 27.2%. Take `O=C(c1ccc(O)cc1)C1[C@H](c2ccccc2Br)[C@@H](c2ccccc2)NC12C(=O)Nc1ccc(Cl)cc12` (stereo not given in full): the growth was -72.9% (active). On to `Cc1ccc(CSc2nc(Cl)c(C#N)c(-c3ccc(F)cc3)n2)cc1`, for which the growth is 92.1%. Under `CN1CCc2c(sc3ncnc(N/N=C/c4ccc5ccccc5c4)c23)C1` stands 103%; under `CC(C)CCSc1nc(NC2CC2)c(C#N)c(-c2ccc(C(C)C)cc2)n1`, 98.9%; under `C=C1CCC2C3(C)COC(c4cc(F)cc(F)c4)OC3CCC2(C)C1C/C=C1/C(=O)OCC1O` (stereo not given), -60.8% (active). As for `O=C(Nc1ccc(OCc2ccccc2)cc1)Nc1ccc(Cl)c(C(F)(F)F)c1`, the growth is -40.2% (active).

Consider `O=C1CCC(N2Cc3cc(NC(=O)COc4ccccc4)ccc3C2=O)C(=O)N1` (stereo not given), for which the growth is 98.3%.

For the compound `COc1cc(/C=C/C(=O)c2ccc(NC(=O)CN3C(=O)NC(C)(c4ccccc4)C3=O)cc2)cc(OC)c1OC` (stereo not given), the growth is 86%.

As to `COc1cc(/C=N/NC(=O)c2ccc3nc(-c4ccc(Cl)cc4)[nH]c3c2)cc(OC)c1OC`, the growth was -17.3% (active).

Regarding `O=C1Nc2cc(-c3ccc(NC(=O)c4cccs4)cc3)ccc2/C1=C/c1ccc[nH]1`, the growth was 83.5%. Under `CN1CCN(c2ccc(Nc3nc(N4CCN(S(=O)(=O)c5ccc(F)cc5)CC4)c4sccc4n3)cc2)CC1` stands -72.7% (active); under `COc1ccccc1[C@H]1C(C(=O)c2ccc(O)cc2)C2(N[C@@H]1c1ccccc1)C(=O)Nc1ccc(Br)cc12` (stereo not given in full), 32.1%. The same measure for `COc1ccc2nc(Nc3cccc(NC(=O)c4ccc(CN5CCN(C)CC5)c(C(F)(F)F)c4)c3)ccc2c1`: -98.3% (active); for `COc1ccc(C(=O)/C=C/c2cc(F)cc(C(F)(F)F)c2)cc1S(N)(=O)=O`: 12.8%.
